Our source for the inhibition values is PubChem BioAssay AID588475 (Sanford-Burnham Center for Chemical Genomics, 2011).

Among all 350,000 compounds or so, about 2,100 (0.6%) were called active. The entries come from a sample that favours actives as a whole. A number with no mark means an inactive call.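 How the source made its calls: active means inhibition of the ligand-induced calcium signal above about 50% at the single tested concentration (limit read from the data); inactive means the rest.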

The assay in a line: blockers of CRF-evoked CRF-R2/CRF-BP calcium response – cell-based, HEK293, calcium dye fluorescence, uHTS, primary screen (AID 588475). As to conditions: CRF-induced calcium fluorescence, at 11.8 µM, active compounds read high.
Take `Cc1nc(C)c(C(=O)N(c2ccc(C)c(C)c2)C(C(=O)NCc2ccco2)c2ccccc2)s1` (configuration not stated): the inhibition was -3.65%.
For the compound `Cc1cc(C(=O)OC(C)C(=O)NC2CCCCC2C)c(C)o1` (configuration not stated), the inhibition was -2.53%.
The value for `COC(=O)[C@]1(Cc2ccccc2)N[C@H](CN(C)S(=O)(=O)c2ccc(OC(F)(F)F)cc2)[C@@H]2C(=O)N(Cc3ccccc3)C(=O)[C@@H]21` was -0.07%.
With `CCOC(=O)N1CCC(NC(=O)C(NS(=O)(=O)c2ccc3c(c2)CCN3C(=O)CC)C(C)C)CC1` (configuration not stated), the inhibition is -2.51%.
For `O=C(CN(c1cccc(Cl)c1)S(=O)(=O)c1ccccc1)NN=C1CCCC1`, the inhibition was -7.21%.
The value for `N=C1C(c2nc3ccccc3s2)=C(O)CN1NC(=O)c1ccc([N+](=O)[O-])cc1` was 18.1%; that for `Cc1cc(OCCCC(=O)Nc2cc(S(=O)(=O)N3CCOCC3)ccc2N2CCOCC2)ccc1Cl` was 62.5% (active); that for `COc1ccc(Cn2c(O)c(/C=C3/C=CC=N3)c(=O)[nH]c2=O)cc1` was 0.93%.
The same measure for `Cc1ccc(-n2cc3ccc([N+](=O)[O-])cc3n2)cc1`: -2.01%; for `O=[N+]([O-])c1cc(Br)c(O)c(/C=N/Nc2nc3ccccc3s2)c1`: 67.2% (active); for `Cc1onc(-c2c(F)cccc2Cl)c1C(=O)N(C)CC(=O)Nc1cccc(F)c1`: 5.08%.
The value for `CCOc1ccc(NC(=O)CCC(=O)NNC(=O)NC2CCCCC2)cc1` was 9.93%.
With `Cc1cc([N+](=O)[O-])c(NC2CCCCC2)c([N+](=O)[O-])c1`, the inhibition was -26.8%.
The same measure for `CC(C)C(NS(=O)(=O)c1cccs1)C(=O)Nc1nc(C(C)(C)C)cs1` (configuration not stated): 7.44%; for `Cc1ccccc1-c1cc(C(=O)NCc2cccs2)n(CC2CC(c3cccnc3)=NO2)n1` (configuration not stated): 9.77%; for `COc1ccc(S(=O)(=O)N2CCOCC2)cc1NC(=O)CSc1cc(C)ccc1C`: 1.57%.
With `COCC(C)n1c(SCc2ccc(C(=O)OC)o2)nc2ccccc2c1=O` (configuration not stated), the inhibition is 51.9% (active).
The same measure for `CCn1c(SCC(=O)NC2CC2)nnc1-c1ccccc1OC`: 18.7%.
On to `Cc1cc([N+](=O)[O-])ccc1NC1CCCC1`, for which the inhibition was 72% (active).
The value for `O=C(NCCC1=CCCCC1)c1ccc(-n2cncn2)cc1` was -5.9%; that for `CN(C)CCN(C(=O)C1=COCCO1)c1nc2ccc(Cl)cc2s1` was -9.68%.
The value for `Cc1nc2sc(C(c3ccco3)N3CCC4(CC3)OCCO4)c(O)n2n1` (configuration not stated) was 11.4%; that for `c1ccc(C(=NNc2nc3ccccc3s2)c2ccccn2)cc1` was -36.8%; that for `COC(=O)C(NC(=O)c1ccc(OC)cc1)(Nc1ncc(S(=O)(=O)c2ccc([N+](=O)[O-])cc2)s1)C(F)(F)F` (configuration not stated) was 72.6% (active).
The same measure for `Cc1cc(C(=O)OCC(=O)Nc2nccs2)c2ccccc2n1`: 8.78%; for `O=C(Nc1ccc(S(=O)(=O)Nc2ccccn2)cc1)c1ccccc1`: -0.79%.
In the case of `O=C(COC(=O)c1ccc(O)cc1O)NC(=O)c1ccccc1`, the inhibition is -7.02%.
As for `O=C(NCCS(=O)(=O)c1ccc(Br)cc1)c1ccccc1Cl`, the inhibition is 71.2% (active).
Consider `N#Cc1ccc(-c2ccc(Cl)cc2)nc1Oc1ccc(F)cc1`, for which the inhibition was -14%.
Regarding `COC(=O)c1ccc(/C=C2/C(=O)Oc3ccccc32)cc1`, the inhibition was 1.02%.
The value for `COc1ccccc1C1=CC(=O)CCC1` was 9.84%; that for `O=C(NC1CC1)C1CCCN(C(=O)NC2CCCCC2)C1` (configuration not stated) was 1.71%; that for `Cn1nnc2cc(C(=O)NCCC3=CCCCC3)ccc21` was 69% (active).
The value for `O=C(CSc1nnnn1-c1ccc(O)cc1)c1ccc(F)cc1` was 4.96%.
The value for `CCc1ccc(N2CC(C(=O)N3CCCCCC3)CC2=O)cc1` (configuration not stated) was -21.4%.
For the compound `CN(c1ccc(C(=O)NCCC2=CCCCC2)cc1)S(C)(=O)=O`, the inhibition was 3.31%.
As to `COCCN(C(=S)Nc1ccccc1OC)C1CCN(C(C)C)CC1`, the inhibition was -0.52%.
The same measure for `CN(C)S(=O)(=O)c1cccc(NC(=S)N/N=C/C(=O)c2ccccc2)c1`: 3.21%.
The same measure for `Cc1cccc(OCCC(=O)Nc2cc(S(=O)(=O)N3CCCCC3)ccc2N2CCOCC2)c1`: -1.67%; for `O=C(NNC(=S)NC1CC2CCC1C2)c1ccc(Cl)cc1` (configuration not stated): -9.96%; for `COc1ccc(NC(=O)C(=O)NCC(=O)Nc2cccc(C(F)(F)F)c2)cc1`: 55.4% (active).
As to `O=C(COC(=O)c1ccc(N2CCCC2=O)cc1)c1ccc(OC(F)F)cc1`, the inhibition is 4.33%.
Turning to `CN(CC(=O)Nc1cccc(F)c1)C(=O)CC1CCCC1`, the inhibition is -9.75%.
Consider `O=C(CSCC(=O)Nc1cccc([N+](=O)[O-])c1)Nc1ccccc1`, for which the inhibition was 54% (active).
Turning to `Cc1ccc(C)c(C(=O)COC(=O)Cn2[nH]c(=O)c3ccccc3c2=O)c1`, the inhibition was 6.49%.
The value for `COc1cccc(OC)c1C(=O)N1CCN(Cc2cccnc2)CC1` was 56.1% (active); that for `C=CCSc1nnc(N2C(=O)C(O)=C(C(=O)c3ccco3)C2c2ccc(F)cc2)s1` (configuration not stated) was 17.8%.
